Experiment [1] is described as follows: CCTE_Mundy_HCI_Cortical_Synap_Neur_Matur_NeuriteSpotCountPerNeuron: CCTE's Synaptogenesis and Neurite Maturation Assay in rat cortical cells for Neurite Spot Count per Neuron Count, Mundy Lab (AID 2284215). In short, it runs like this: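 Rat primary cortical cultures given AraC at DIV 5, dosed from DIV 7 to DIV 12 with media change. Fixed, stained for MAP2, synaptophysin and Hoechst; neurite-associated synaptophysin puncta per neuron quantified by high-content imaging versus DMSO.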

Experiment [2] in a line: CCTE_Mundy_HCI_Cortical_Synap_Neur_Matur_SynapseCount: CCTE's Synaptogenesis and Neurite Maturation Assay in rat cortical cells for Synapse Count, Mundy Lab (AID 2284218). In a few lines:
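Endpoint: synapses/neuron by HCI (synaptophysin puncta on MAP2-labelled neurites, Hoechst nuclei). Rat primary cortical cells, AraC DIV 5, dosed DIV 7, fixed DIV 12; DMSO negative control.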

A short description of experiment [3]: CCTE_Mundy_HCI_Cortical_Synap_Neur_Matur_NeuriteCount: CCTE's Synaptogenesis and Neurite Maturation Assay in rat cortical cells for Neurite Count, Mundy Lab (AID 2284222). In short, it runs like this:
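Chemical exposure runs DIV 7–12 in rat cortical cultures, glia suppressed by AraC at DIV 5; measurement is at DIV 12. Imaging-derived neurite counts are fitted against DMSO baseline.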

Experiment [4] can be described thus: CCTE_Mundy_HCI_Cortical_Synap_Neur_Matur_CellBodySpotCount: CCTE's Synaptogenesis and Neurite Maturation Assay in rat cortical cells for Cell Body Spot Count, Mundy Lab (AID 2284223). In short, it runs like this: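 Primary rat cortical cultures, AraC added at DIV 5; dosed DIV 7 through DIV 12 […]. Fixed, stained for MAP2 and synaptophysin with Hoechst; cell body-associated synaptophysin puncta per neuron counted by high-content imaging, loss vs DMSO.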

The nature of experiment [5]: CCTE_Mundy_HCI_hNP1_Pro_ResponderAvgInten: CCTE's Proliferation Assay in human neuroprogenitor cells, Mundy Lab (AID 2284224; active means hit-call score of the fitted dose curve at least 0.9, where 1 is the maximum). In short, it runs like this: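 Human neuroprogenitors (hNP1, WA09 lineage) receive test chemical after 40 to 44 hours of attachment. A four-hour BrdU pulse begins twenty hours later, followed by fixation and high content imaging; signal is referenced to DMSO controls.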

Experiment [6] can be described thus: UKN2_HCS_IMR90_cell_viability: Viability Assessment in the University of Konstanz (UKN) Leist Lab Neural Crest Cell Migration Assay in human induced IMR90 Pluripotent Stem Cells (UKN2) (AID 2284233).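 Further: viability of neural crest cells differentiated from IMR90 iPSC measured by calcein-AM fluorescence imaging; cells exposed to compound for 24 h after a 24 h migration phase.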 In short, it runs like this:
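cMINC format, iPSC-derived neural crest (IMR90); 24 h migration (EGF/FGF, N2-S), then 24 h toxicant. Calcein-AM/H-33342 stain 30 min; fluorescence intensity by HCS; DMSO-normalised, bidirectional fitting.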

A short description of experiment [7]: CCTE_Mundy_HCI_hNP1_Casp3_7: CCTE's Caspase-Glo 3/7 Assay in human neuroprogenitor cells for Apoptosis, Mundy Lab (AID 2284240). In a few lines: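 Neuroepithelial-lineage stem cells from WA09 embryonic cells were treated with chemicals after 40–44 h of culture. Twenty-four hours later, caspase-3/7 activation was detected luminescently after a 30 min room-temperature reagent step, with DMSO as baseline.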

Experiment [8] in a line: CCTE_Mundy_HCI_hNP1_CellTiter: CCTE's Cell Titer-Glo 2 Assay in human neuroprogenitor cells for Viability, Mundy Lab (AID 2284241; active means hit-call score of the fitted dose curve at least 0.9, where 1 is the maximum). In a few lines: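 Measures ATP content in human neural progenitors derived from WA09 embryonic cells. Read-out at 26.5 hours after dosing, with DMSO serving as the negative control and baseline.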
Experiment [9] can be described thus: CCTE_Mundy_HCI_Cortical_Synap_Neur_Matur_NeuronCount: CCTE's Synaptogenesis and Neurite Maturation Assay in rat cortical cells for Neuron Count, Mundy Lab (AID 2284242; active means hit-call score of the fitted dose curve at least 0.9, where 1 is the maximum;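 further: hits reduce neuron count versus DMSO baseline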). In short, it runs like this: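 Measured at DIV 12: fluorescently labelled neurons (Hoechst nuclei, MAP2) in rat primary cortical cultures, counted by high-content imaging. AraC suppressed glia from DIV 5; DMSO served as negative control.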

Experiment [10] is described as follows: IUF_NPC2c_oligodendrocyte_migration_120hr: Leibniz Research Institute for Environmental Medicine (IUF) 120-hour Neural Progenitor Cell Migration Assay for Oligodendrocyte Migration (NPC2c) (AID 2284297).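 Further: O4-positive oligodendrocyte migration distance divided by radial glia migration distance.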 In a few lines:
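Human fetal neural progenitor spheres (0.3 mm) are plated on poly-D-lysine/laminin in N2 differentiation medium and exposed for 120 h, with half-medium renewal at day 3. Oligodendrocyte (O4+) migration distance comes from ICC imaging, normalised to radial glia migration.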

Experiment [11] is described as follows: IUF_NPC2a_radial_glia_migration_120hr: Leibniz Research Institute for Environmental Medicine (IUF) 120-hour Neural Progenitor Cell Migration Assay for Radial Glia Migration (NPC2a) (AID 2284298). In short, it runs like this:
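Human fetal-cortex neural progenitor spheres (0.3 mm) plated on poly-D-lysine/laminin in N2 differentiation medium, exposed 120 h at 37C with half-medium renewal at day 3. Radial glia migration distance (um) measured from Hoechst-stained nuclei images; DMSO baseline.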

Experiment [12] can be described thus: IUF_NPC2a_radial_glia_migration_72hr: Leibniz Research Institute for Environmental Medicine (IUF) 72-hour Neural Progenitor Cell Migration Assay for Radial Glia Migration (NPC2a) (AID 2284299). In short, it runs like this: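 Spheres of human primary neural progenitors migrate on poly-D-lysine/laminin under compound exposure at 37C, 5% CO2. The 72 h radial glia migration distance comes from brightfield images, measured manually.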

Experiment [13] can be described thus: IUF_NPC2b_neuronal_migration_120hr: Leibniz Research Institute for Environmental Medicine (IUF) 120-hour Neural Progenitor Cell Migration Assay for Neuron Migration (NPC2b) (AID 2284300). In a few lines: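 0.3 mm hNPC spheres on poly-D-lysine/laminin in N2 differentiation medium exposed 120 h, half-medium refresh day 3; 7 concentrations, DMSO max 0.1%. Neuron (TUBB3) distance from sphere core by ICC imaging, normalised to radial glia migration.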

A short description of experiment [14]: IUF_NPC3_neuronal_differentiation_120hr: Leibniz Research Institute for Environmental Medicine (IUF) 120-hour Neuronal Differentiation Assay (NPC3) (AID 2284301). In a few lines:
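Neuronal differentiation of primary human neural progenitors measured by high-content imaging: percent TUBB3+ of Hoechst+ nuclei within migrated area at 120 h, seven-point serial dilution plus solvent control, gain or loss relative to DMSO.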

Experiment [15] in a line: IUF_NPC4_neurite_length_120hr: Leibniz Research Institute for Environmental Medicine (IUF) 120-hour Neuronal Morphology Assay for Neurite Length (NPC4) (AID 2284302). In short, it runs like this:
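Neurons from differentiating human fetal neural progenitor spheres are scored for average neurite length after five days of compound exposure. Fitting uses DMSO as negative control.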

A short description of experiment [16]: IUF_NPC5_oligodendrocyte_differentiation_120hr: Leibniz Research Institute for Environmental Medicine (IUF) 120-hour Oligodendrocyte Differentiation Assay (NPC5) (AID 2284304; active means hit-call score of the fitted dose curve at least 0.9, where 1 is the maximum;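 further: primary human fetal neural progenitor spheres plated to migrate and differentiate; share of O4-positive cells among Hoechst nuclei found by CNN image analysis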). In a few lines:
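Human fetal neural progenitor spheres (0.3 mm) plated on poly-D-lysine/laminin in N2 differentiation medium and exposed for 120 h at 7 concentrations, with half-medium renewal at day 3. O4-positive cells identified by CNN, expressed as percent of Hoechst nuclei.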

Experiment [17] in a line: IUF_NPC4_neurite_area_120hr: Leibniz Research Institute for Environmental Medicine (IUF) 120-hour Neuronal Morphology Assay for Neurite Area (NPC4) (AID 2284305; active means hit-call score of the fitted dose curve at least 0.9, where 1 is the maximum). In short, it runs like this:
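Endpoint at 120 h: automated imaging of TUBB3/Hoechst-stained differentiating human neural progenitor spheres, neurite area per neuron from skeletonization. DMSO solvent control, not above 0.1%, set the baseline; medium was half-replaced on day 3.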

A short description of experiment [18]: IUF_NPC2-5_cytotoxicity_72hr: Cytotoxicity Assessment at 72 hours in the Leibniz Research Institute for Environmental Medicine (IUF) Neural Progenitor Cell Migration and Differentiation Assay for Cytotoxicity (NPC2-5) (AID 2284306; active means hit-call score of the fitted dose curve at least 0.9, where 1 is the maximum;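 further: LDH release into supernatant measured by resorufin fluorescence marking membrane damage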). In a few lines: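 Primary human neural progenitor spheres migrate and differentiate on laminin. Compound is present from the start of differentiation, with DMSO kept at or below 0.1%. At 72 h, supernatant LDH is quantified fluorometrically, with values fitted in the positive direction.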

A short description of experiment [19]: IUF_NPC2-5_cytotoxicity_120hr: Cytotoxicity Assessment at 120 hours in the Leibniz Research Institute for Environmental Medicine (IUF) Neural Progenitor Cell Migration and Differentiation Assay (NPC2-5) (AID 2284307; active means hit-call score of the fitted dose curve at least 0.9, where 1 is the maximum). In a few lines: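 Human fetal (GW 16-19) neural progenitor spheres (0.3 mm) plated on poly-D-lysine/laminin in N2 differentiation medium, exposed 120 h with half-medium renewal at day 3; 7 concentrations plus solvent control, DMSO ≤0.1%. LDH release in supernatant read by resorufin fluorescence.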

The nature of experiment [20]: IUF_NPC2-5_cell_number_120hr: Cell Number Assessment at 120 hours in the Leibniz Research Institute for Environmental Medicine (IUF) Neural Progenitor Cell Migration and Differentiation Assay (NPC2-5) (AID 2284308).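 Further: count of Hoechst-stained nuclei in migration zone around plated human neural progenitor spheres.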 In a few lines: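 Human fetal neural progenitor spheres (0.3 mm) plated on poly-D-lysine/laminin in N2 differentiation medium, exposed five days across 7 concentrations with half-medium refresh at day 3. Hoechst-positive nuclei counted in migration area at 120 h, relative to DMSO.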

A short description of experiment [21]: IUF_NPC2-5_viability_120hr: Viability Assessment at 120 hours in the Leibniz Research Institute for Environmental Medicine (IUF) Neural Progenitor Cell Migration and Differentiation Assay (NPC2-5) (AID 2284312). In a few lines: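 Human fetal (GW 16-19) neural progenitor spheres of 0.3 mm were plated on poly-D-lysine/laminin in N2 differentiation medium and exposed from day 0 for 120 h, with half-medium refresh at day 3. Viability was read as alamar blue resazurin-to-resorufin fluorescence against DMSO.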

Experiment [22] is described as follows: IUF_NPC1_cytotoxicity_72hr: Cytotoxicity Assessment at 72 hours in the Leibniz Research Institute for Environmental Medicine (IUF) Neural Progenitor Cell Proliferation Assay (NPC1) (AID 2284332; active means hit-call score of the fitted dose curve at least 0.9, where 1 is the maximum;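 further: rising LDH signal means more cytotoxicity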). In a few lines: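 Readout is fluorescence from LDH-dependent resazurin conversion, sampled from culture medium after compound contact lasting 72 h. Each well holds one 0.25-0.35 mm human progenitor sphere kept at 37C, 5% CO2 with EGF and FGF.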

Experiment [23] in a line: CCTE_Mundy_HCI_iCellGluta_NOG_NeuronCount: CCTE's Neurite Outgrowth Assay in iCellGluta cells for Neuron Count, Mundy Lab (AID 2284340; active means hit-call score of the fitted dose curve at least 0.9, where 1 is the maximum;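 further: cells fixed about 48 h after compound addition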). In a few lines:
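Neuron count read by automated high-content imaging of Hoechst 33342 and betaIII-tubulin/Alexa Fluor-488 labelling in human iPSC glutamatergic neurons. Activity fitted relative to DMSO.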

The nature of experiment [24]: CCTE_Mundy_HCI_iCellGluta_NOG_NeuriteCount: CCTE's Neurite Outgrowth Assay in iCellGluta cells for Neurite Count, Mundy Lab (AID 2284342; active means hit-call score of the fitted dose curve at least 0.9, where 1 is the maximum;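 further: chemical exposure about 48 hours starting 2 hours after plating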).

Records with an inconclusive call do not appear. Activity calls are given as the source filed them. How the source made its calls, unless noted: active means hit-call score of the fitted dose curve at least 0.9, where 1 is the maximum; inactive means score below 0.9.

The term AC50 denotes the concentration at which the activity in the assay is half-maximal. Consider `CC1(C)C(C=C(Cl)Cl)C1C(=O)O[C@H](C#N)c1cccc(Oc2ccccc2)c1` (some centres undefined), for which the AC50 is 10.8 µM (active) in experiment [1]; 10.9 µM (active) in experiment [2]; 12.3 µM (active) in [3]; 12 µM (active) in [4]; 23.3 µM (active) in experiment [5]; 29.3 µM (active) in experiment [7]. Also, the AC50 in [9] is 10.1 µM (active); in experiment [14], 0.851 µM (active); in experiment [16] it was 1.32 µM (active). Also, the result in experiment [6], in experiment [8], in experiment [10], in experiment [11], in [12] and in experiment [13] was inactive. Moreover, the outcome in experiment [15], in experiment [17], in experiment [18], in [19], in experiment [20] and in experiment [21] was inactive. Besides, the result in [22], in experiment [23] and in [24] was inactive.
